Source: PubChem BioAssay (Tox21)
Values without a mark were called inactive. Records with an inconclusive call do not appear. A call without a number means that no potency is given here. Calls of active or inactive are those of the source. Calls come from the whole dose curve; as a rule, active = well fitted curve in the direction sought with a large enough effect in the repeat runs; inconclusive = weak or mixed curves; inactive = no such curve, though single readings can be large; an effect the other way counts as inactive or inconclusive.

Key:
[1] = Caspase-3/7 induction in HepG2 cells by small molecules, qHTS assay (AID 1346978); details: HepG2 caspase-3/7 activation, Caspase-Glo luminescence, 17 h; series mostly up to 92.4 µM; note: nearly all actives have a fitted effect of over 15% in size
How it was run: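 Wild-type HepG2 cells (2,000/well) were settled 5 h at 37 C, 5% CO2, then exposed to compounds in DMSO for 17 h. Caspase-3/7 activity was read by luminescence 30 min after adding Caspase-Glo 3/7 reagent at room temperature.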

[2] = Caspase-3/7 induction in CHO-K1 cells by small molecules, qHTS cell viability counter screen (AID 1346979); details: CellTiter-Fluor fluorescence, 17 h; series mostly up to 92.4 µM; note: nearly all actives have a fitted effect of over 35% in size; note: potency is the fitted concentration of half-maximal effect
How it was run: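 Wild-type CHO-K1 cells were seeded at 1,500 per well, rested 5hr at 37 C, then exposed to compounds in DMSO. After 16hr, CellTiter-Fluor reagent was added and fluorescence read 1hr later as the viability measure.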

[3] = Caspase-3/7 induction in CHO-K1 cells by small molecules, qHTS assay (AID 1346980); details: CHO-K1 caspase-3/7 induction, Caspase-Glo luminescence, 17 h; series mostly up to 92.4 µM; note: nearly all actives have a fitted effect of over 15% in size
How it was run: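 Wild-type cells were seeded at 1,500 per well and settled 5 hr at 37 C, 5% CO2, then exposed to DMSO-dissolved compounds for 17 hr. Caspase-Glo 3/7 reagent was added, and luminescence was read after 30min at room temperature.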

[4] = Caspase-3/7 induction in HepG2 cells by small molecules, qHTS cell viability counter screen (AID 1346981); details: CellTiter-Fluor fluorescence, 17 h; series mostly up to 92.4 µM; note: nearly all actives have a fitted effect of over 30% in size
How it was run: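 Wild-type HepG2 cells (2,000/well) were allowed to settle for 5 hr at 37 C, 5% CO2, then dosed with compounds in DMSO by pin transfer. After 16 hr at 37 C, CellTiter-Fluor was added and fluorescence read 1 hr later.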

[5] = molecular target: Nuclear receptor subfamily 1 group I member 2 (Homo sapiens) (UniProt O75469); assay: Human pregnane X receptor (PXR) small molecule agonists, qHTS assay (AID 1346982); details: PXR-Luc HepG2, CYP3A4 luciferase reporter, 24 h; series mostly up to 92.4 µM; note: nearly all actives have a fitted effect of over 35% in size
How it was run: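 PXR-Luc HepG2 cells (CYP3A4 promoter-driven luciferase) were seeded in medium with 5% charcoal-stripped FBS, left 5 hr at 37 C, then exposed to compounds in DMSO for 24 hr. Luminescence was read after ONE-Glo addition.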

[6] = molecular target: Cytochrome P450 2D6 (Homo sapiens) (UniProt P10635); assay: Cytochrome P450 Family 2 Subfamily D Member 6 (CYP2D6) small molecule antagonists: luciferase reporter qHTS assay (AID 1671196); details: P450-Glo CYP2D6 enzyme assay, luciferin luminescence, 1 h; series mostly up to 115 µM; note: nearly all actives have a fitted effect of over 50% in size; note: potency is the fitted concentration of half-maximal effect
How it was run: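 CYP2D6 enzyme–substrate mix was held with compound for 10 min at room temperature, then NADPH regeneration solution was added and the reaction ran 1 h at room temperature. Luciferin product was detected by luminescence after 20 min with detection reagent.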

[7] = molecular target: Cytochrome P450 2C9 (Homo sapiens) (UniProt P11712); assay: Cytochrome P450 Family 2 Subfamily C Member 9 (CYP2C9) small molecule antagonists: luciferase reporter qHTS assay (AID 1671198); details: P450-Glo CYP2C9 enzyme assay, luciferin luminescence; series mostly up to 115 µM; note: nearly all actives have a fitted effect of over 50% in size; note: potency is the fitted concentration of half-maximal effect
How it was run: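 CYP2C9 activity was measured with a P450-Glo proluciferin substrate. Enzyme–substrate mix was held with compound for 10 min at room temperature, then NADPH regeneration solution was added for 1 h at 37C. Luciferin product was read as luminescence.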

[8] = molecular target: Voltage-gated inwardly rectifying potassium channel KCNH2 (Homo sapiens) (UniProt Q12809); assay: Human Ether-a-go-go-Related Gene (hERG) channel small molecule antagonists: fluorescence cell-based qHTS assay (AID 1671200); details: hERG-U2OS cells, FluxOR thallium flux fluorescence; series mostly up to 76.8 µM;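 note: hERG-expressing U2OS cells given a thallium stimulus after FluxOR II dye loading; nearly all actives have a fitted effect of over 50% in size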
How it was run: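 U2OS cells expressing the channel were plated at 1000 cells/well, incubated overnight at 37 C, then loaded with FluxOR II thallium-sensitive dye for 1 h at room temperature in the dark, with a further 10 min at room temperature before stimulation.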

[9] = molecular target: Cytochrome P450 3A4 (Homo sapiens) (UniProt P08684); assay: Cytochrome P450 Family 3 Subfamily A Member 4 (CYP3A4) small molecule antagonists: luciferase reporter qHTS assay (AID 1671201); details: P450-Glo CYP3A4 enzyme, luciferin luminescence, 1 h; series mostly up to 115 µM; note: nearly all actives have a fitted effect of over 50% in size
How it was run: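 P450-Glo CYP3A4 system with proluciferin substrate; compounds preincubated 10 min RT with enzyme-substrate mix, then NADPH regeneration added for 1 h RT. Detection reagent 20 min, luminescence read as relative luminescence units.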

[10] = molecular target: Cytochrome P450 2C19 (Homo sapiens) (UniProt P33261); assay: Cytochrome P450 Family 2 Subfamily C Member 19 (CYP2C19) small molecule antagonists: luciferase reporter qHTS assay (AID 1671197); details: P450-Glo CYP2C19 enzyme, luciferin luminescence, 1 h; series mostly up to 115 µM; note: nearly all actives have a fitted effect of over 65% in size; note: potency is the fitted concentration of half-maximal effect
How it was run: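 Inhibition of CYP2C19 was scored from loss of luminescence in a P450-Glo proluciferin substrate assay, NADPH-started and run 1 h at 37C, with ketoconazole as positive control.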

[11] = molecular target: Cytochrome P450 1A2 (Homo sapiens) (UniProt P05177); assay: Cytochrome P450 Family 1 Subfamily A Member 2 (CYP1A2) small molecule antagonists: luciferase reporter qHTS assay (AID 1671199); details: P450-Glo CYP1A2 enzyme, luciferin luminescence, 1 h; series mostly up to 53 µM; note: nearly all actives have a fitted effect of over 50% in size; note: potency is the fitted concentration of half-maximal effect
How it was run: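 Human CYP1A2 activity measured with a P450-Glo proluciferin substrate; compounds in DMSO preincubated 10 min at room temperature with enzyme-substrate mix, then NADPH regeneration system added for 1 h. Luciferin detection reagent, 20 min, luminescence read.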

[12] = molecular target: Nuclear receptor subfamily 1 group I member 2 (Rattus norvegicus) (UniProt Q9R1A7); assay: Rat pregnane X receptor (rPXR) activation by small molecules, qHTS assay (AID 1346983); details: rPXR luciferase reporter cells, One-Glo luminescence, 24 h; hits give high values; note: nearly all actives have a fitted effect of over 20% in size
How it was run: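 Cell-based rPXR luciferase reporter assay, 2,000 cells per well, rested 5hr at 37 C before compound addition in DMSO, then 24 hr at 37 C. One-Glo reagent was added and luminescence read after 30 min at room temperature.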

[13] = molecular target: Nuclear receptor subfamily 1 group I member 2 (Homo sapiens) (UniProt O75469); assay: CYP3A4 induction through human pregnane X receptor (PXR) by small molecules, qHTS assay (AID 1346984); details: DPX-2 HepG2 PXR, CYP3A4-luciferin luminescence, 24 h; series mostly up to 46.1 µM; note: nearly all actives have a fitted effect of over 40% in size
How it was run: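 DPX-2 cells (HepG2 co-transfected with PXR and CYP3A4 promoter-luciferase) treated with compounds 24 h at 37C; luciferin-IPA CYP3A4 substrate 3uM final added for 3 h, then One-Glo; luminescence read. qHTS format.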

[14] = molecular target: Nuclear receptor subfamily 1 group I member 2 (Homo sapiens) (UniProt O75469); assay: Human pregnane X receptor (PXR) activation by small molecules, qHTS assay (AID 1346985); details: DPX-2 HepG2 CYP3A4-luciferase, 24 h; series mostly up to 38.3 µM; note: nearly all actives have a fitted effect of over 40% in size
How it was run: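 DPX-2 cells (HepG2 co-transfected with a PXR response element and a CYP3A4-promoter luciferase construct) were seeded at 2,000 per well, rested 5 hr at 37C, then exposed to DMSO-dissolved compounds for 24 hr. Activation was read as luciferase luminescence.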

Sequence of Nuclear receptor subfamily 1 group I member 2 (Homo sapiens) (O75469 whole entry, looked up): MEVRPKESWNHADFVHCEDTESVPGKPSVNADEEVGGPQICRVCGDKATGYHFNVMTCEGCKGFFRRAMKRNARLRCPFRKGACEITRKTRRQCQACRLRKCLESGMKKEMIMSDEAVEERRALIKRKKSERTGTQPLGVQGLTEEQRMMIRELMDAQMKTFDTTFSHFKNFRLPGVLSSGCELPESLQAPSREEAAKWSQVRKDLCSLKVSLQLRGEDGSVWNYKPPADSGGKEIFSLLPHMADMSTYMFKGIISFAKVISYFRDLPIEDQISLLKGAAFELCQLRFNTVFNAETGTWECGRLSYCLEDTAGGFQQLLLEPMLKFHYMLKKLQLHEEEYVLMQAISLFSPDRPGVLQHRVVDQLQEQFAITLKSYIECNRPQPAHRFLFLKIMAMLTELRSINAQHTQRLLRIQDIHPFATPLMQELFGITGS
Sequence of Nuclear receptor subfamily 1 group I member 2 (Rattus norvegicus) (Q9R1A7 whole entry, looked up): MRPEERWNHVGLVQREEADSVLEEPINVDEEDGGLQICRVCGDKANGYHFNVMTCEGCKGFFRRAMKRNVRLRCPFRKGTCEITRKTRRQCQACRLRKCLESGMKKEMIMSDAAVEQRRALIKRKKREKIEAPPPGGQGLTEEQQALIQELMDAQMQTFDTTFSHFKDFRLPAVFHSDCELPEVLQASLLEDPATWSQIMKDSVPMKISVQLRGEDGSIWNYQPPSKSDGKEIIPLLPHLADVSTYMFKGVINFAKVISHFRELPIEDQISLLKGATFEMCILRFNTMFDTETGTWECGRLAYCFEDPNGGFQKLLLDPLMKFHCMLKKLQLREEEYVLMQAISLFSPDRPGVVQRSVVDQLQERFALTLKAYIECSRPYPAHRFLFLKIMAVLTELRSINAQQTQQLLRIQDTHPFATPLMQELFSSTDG
Sequence of Cytochrome P450 2D6 (Homo sapiens) (P10635 whole entry, looked up): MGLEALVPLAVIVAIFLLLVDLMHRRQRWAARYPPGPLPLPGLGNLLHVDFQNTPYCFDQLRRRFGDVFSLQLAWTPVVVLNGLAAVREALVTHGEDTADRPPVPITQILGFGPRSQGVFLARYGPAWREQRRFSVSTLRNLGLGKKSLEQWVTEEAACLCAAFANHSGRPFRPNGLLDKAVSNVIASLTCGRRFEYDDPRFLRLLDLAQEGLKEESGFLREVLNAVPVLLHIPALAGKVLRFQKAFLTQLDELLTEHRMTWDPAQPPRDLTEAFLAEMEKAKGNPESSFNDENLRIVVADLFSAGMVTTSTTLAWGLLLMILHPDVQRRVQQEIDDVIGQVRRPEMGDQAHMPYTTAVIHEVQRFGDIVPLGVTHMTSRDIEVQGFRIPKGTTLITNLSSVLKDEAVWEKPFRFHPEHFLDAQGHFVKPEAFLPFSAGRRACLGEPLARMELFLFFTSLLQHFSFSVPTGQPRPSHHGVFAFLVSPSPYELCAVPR
Sequence of Cytochrome P450 2C9 (Homo sapiens) (P11712 whole entry, looked up): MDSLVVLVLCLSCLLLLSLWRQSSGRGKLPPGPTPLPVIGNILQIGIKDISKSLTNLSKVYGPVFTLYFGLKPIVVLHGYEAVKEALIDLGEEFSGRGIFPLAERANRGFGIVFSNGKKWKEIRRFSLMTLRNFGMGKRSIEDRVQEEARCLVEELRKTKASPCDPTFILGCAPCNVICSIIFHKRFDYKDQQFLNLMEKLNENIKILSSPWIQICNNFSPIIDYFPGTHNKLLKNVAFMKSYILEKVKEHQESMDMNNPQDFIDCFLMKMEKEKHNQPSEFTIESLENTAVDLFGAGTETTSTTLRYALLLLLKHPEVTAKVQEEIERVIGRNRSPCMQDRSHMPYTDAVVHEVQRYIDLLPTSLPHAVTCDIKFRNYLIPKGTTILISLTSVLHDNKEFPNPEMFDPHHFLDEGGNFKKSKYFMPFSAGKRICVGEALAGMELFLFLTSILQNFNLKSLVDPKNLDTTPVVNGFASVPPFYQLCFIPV
Sequence of Cytochrome P450 1A2 (Homo sapiens) (P05177 whole entry, looked up): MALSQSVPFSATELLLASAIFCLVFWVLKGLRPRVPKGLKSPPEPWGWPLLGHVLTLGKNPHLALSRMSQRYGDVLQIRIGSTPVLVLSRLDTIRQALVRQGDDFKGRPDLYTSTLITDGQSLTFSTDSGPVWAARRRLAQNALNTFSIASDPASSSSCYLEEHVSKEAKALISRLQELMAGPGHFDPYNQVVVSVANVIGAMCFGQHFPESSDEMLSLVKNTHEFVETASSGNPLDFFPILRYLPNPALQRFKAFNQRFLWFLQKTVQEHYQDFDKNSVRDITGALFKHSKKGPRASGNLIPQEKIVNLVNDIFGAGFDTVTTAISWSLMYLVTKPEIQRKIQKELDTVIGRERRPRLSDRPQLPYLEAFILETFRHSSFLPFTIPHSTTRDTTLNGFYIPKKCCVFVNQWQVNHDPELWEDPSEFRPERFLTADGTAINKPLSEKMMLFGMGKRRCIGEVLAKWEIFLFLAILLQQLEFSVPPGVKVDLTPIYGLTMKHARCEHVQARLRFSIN
Sequence of Cytochrome P450 3A4 (Homo sapiens) (P08684 whole entry, looked up): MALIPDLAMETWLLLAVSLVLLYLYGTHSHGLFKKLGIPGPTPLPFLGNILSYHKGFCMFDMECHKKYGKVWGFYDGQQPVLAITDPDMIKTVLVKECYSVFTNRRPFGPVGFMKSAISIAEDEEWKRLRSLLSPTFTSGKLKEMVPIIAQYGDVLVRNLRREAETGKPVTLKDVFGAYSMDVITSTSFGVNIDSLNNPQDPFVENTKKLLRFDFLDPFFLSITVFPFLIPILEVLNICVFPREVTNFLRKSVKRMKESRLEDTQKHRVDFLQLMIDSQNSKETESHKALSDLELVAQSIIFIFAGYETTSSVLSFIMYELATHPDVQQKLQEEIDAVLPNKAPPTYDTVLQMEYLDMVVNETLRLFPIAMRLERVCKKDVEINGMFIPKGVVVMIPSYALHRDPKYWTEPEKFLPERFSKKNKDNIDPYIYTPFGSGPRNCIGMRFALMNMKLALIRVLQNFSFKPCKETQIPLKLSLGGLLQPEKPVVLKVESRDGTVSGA
Sequence of Voltage-gated inwardly rectifying potassium channel KCNH2 (Homo sapiens) (Q12809 whole entry, looked up): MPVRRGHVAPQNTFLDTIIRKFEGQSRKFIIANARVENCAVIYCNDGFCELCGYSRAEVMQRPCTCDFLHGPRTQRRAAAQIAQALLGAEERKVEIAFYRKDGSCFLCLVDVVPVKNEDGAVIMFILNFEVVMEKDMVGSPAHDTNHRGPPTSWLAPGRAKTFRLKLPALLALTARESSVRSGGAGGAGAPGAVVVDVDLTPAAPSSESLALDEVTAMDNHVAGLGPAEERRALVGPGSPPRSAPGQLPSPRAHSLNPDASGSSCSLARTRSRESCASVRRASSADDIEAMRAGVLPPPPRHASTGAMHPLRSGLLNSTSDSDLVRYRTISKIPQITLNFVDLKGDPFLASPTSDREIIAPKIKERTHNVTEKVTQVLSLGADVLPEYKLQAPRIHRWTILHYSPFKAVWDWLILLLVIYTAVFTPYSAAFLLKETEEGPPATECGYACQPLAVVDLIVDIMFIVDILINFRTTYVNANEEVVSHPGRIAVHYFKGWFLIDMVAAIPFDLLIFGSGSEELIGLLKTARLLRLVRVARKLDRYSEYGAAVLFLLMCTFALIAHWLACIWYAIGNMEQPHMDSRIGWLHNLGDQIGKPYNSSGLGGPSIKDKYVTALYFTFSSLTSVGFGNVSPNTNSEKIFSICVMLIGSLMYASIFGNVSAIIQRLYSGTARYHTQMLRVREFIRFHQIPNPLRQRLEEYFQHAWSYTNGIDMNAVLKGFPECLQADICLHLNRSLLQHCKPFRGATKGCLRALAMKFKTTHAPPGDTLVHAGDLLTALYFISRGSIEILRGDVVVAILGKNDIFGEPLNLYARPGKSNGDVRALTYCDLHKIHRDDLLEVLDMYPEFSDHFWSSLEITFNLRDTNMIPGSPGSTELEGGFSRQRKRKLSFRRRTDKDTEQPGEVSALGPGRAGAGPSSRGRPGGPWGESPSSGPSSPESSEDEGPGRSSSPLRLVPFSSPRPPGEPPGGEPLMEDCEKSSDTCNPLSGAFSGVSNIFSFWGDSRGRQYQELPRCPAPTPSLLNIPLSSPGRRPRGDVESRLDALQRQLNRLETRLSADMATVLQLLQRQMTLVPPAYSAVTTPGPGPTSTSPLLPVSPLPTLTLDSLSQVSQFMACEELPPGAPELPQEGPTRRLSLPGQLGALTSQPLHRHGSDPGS
Sequence of Cytochrome P450 2C19 (Homo sapiens) (P33261 whole entry, looked up): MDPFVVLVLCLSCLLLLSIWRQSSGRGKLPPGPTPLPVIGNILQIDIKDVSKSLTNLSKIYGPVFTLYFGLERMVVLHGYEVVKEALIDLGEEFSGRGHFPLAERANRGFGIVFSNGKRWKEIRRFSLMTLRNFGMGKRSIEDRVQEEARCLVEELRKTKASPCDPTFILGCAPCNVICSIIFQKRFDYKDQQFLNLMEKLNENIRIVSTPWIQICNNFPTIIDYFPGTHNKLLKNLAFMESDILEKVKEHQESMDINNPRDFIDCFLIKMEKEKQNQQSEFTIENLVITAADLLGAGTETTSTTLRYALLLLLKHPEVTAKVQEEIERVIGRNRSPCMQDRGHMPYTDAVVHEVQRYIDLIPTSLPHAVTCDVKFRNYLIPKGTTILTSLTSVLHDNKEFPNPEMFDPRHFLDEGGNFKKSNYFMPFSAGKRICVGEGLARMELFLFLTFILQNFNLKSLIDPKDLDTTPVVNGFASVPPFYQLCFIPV

Row | Compound | Potency [1] | Potency [2] | outcome [3] | Potency [4] | Potency [5] | Potency [6] | Potency [7] | Potency [8] | Potency [9] | Potency [10] | Potency [11] | max activation [12] [%] | Potency [13] | Potency [14]
1 | c1ccc2nccnc2c1 | inactive | inactive | inactive | inactive | inactive | inactive | inactive | inactive | inactive | – | – | – | – | –
2 | Nc1ccc([N+](=O)[O-])c(N)c1 | inactive | 53.1 µM (active) | inactive | – | – | 7.76 µM (active) | – | inactive | inactive | 30.9 µM (active) | – | – | – | –
3 | CC(N)C(=O)OC(C)(C)Cc1ccc(Cl)cc1 (stereo unspecified) | inactive | inactive | inactive | – | inactive | 7.76 µM (active) | 15.5 µM (active) | inactive | – | 1.55 µM (active) | 1.38 µM (active) | – | – | –
4 | OCCC(F)(F)C(F)(F)C(F)(F)C(F)(F)C(F)(F)C(F)(F)C(F)(F)C(F)(F)F | inactive | inactive | inactive | – | inactive | inactive | inactive | inactive | inactive | inactive | inactive | – | – | –
5 | O=C(O)Cc1cn(-c2ccccc2)nc1-c1ccc(Cl)cc1 | inactive | – | inactive | inactive | – | inactive | 5.49 µM (active) | inactive | inactive | – | inactive | -1.93 | inactive | inactive
6 | CCCCCCCCOS(=O)(=O)O | – | – | inactive | inactive | inactive | inactive | 28.3 µM (active) | inactive | inactive | 71 µM (active) | – | – | – | –
7 | O=C(CCNNC(=O)c1ccncc1)NCc1ccccc1 | inactive | – | inactive | inactive | – | 15.5 µM (active) | 4.9 µM (active) | inactive | – | 11 µM (active) | – | – | – | –
8 | O=C1c2cccc3c2[C@H](CCC3)CN1[C@@H]1CN2CCC1CC2 | inactive | – | – | inactive | inactive | – | inactive | inactive | – | inactive | inactive | -9.35 | – | inactive
9 | COC(=O)c1ccccc1C(=O)c1ccc(OCCN2CCCCC2)cc1 | inactive | inactive | inactive | inactive | – | 15.5 µM (active) | inactive | inactive | inactive | inactive | – | -0.568 | – | inactive
10 | CC(C)C(=O)OCc1cccc(OC(=O)[C@@H]2N3C(=O)[C@@H](NC(=O)Cc4ccccc4)[C@H]3SC2(C)C)c1 | – | inactive | inactive | inactive | inactive | inactive | 12.3 µM (active) | – | – | inactive | inactive | – | – | –
11 | COCCc1ccc(OCC2CO2)cc1 (stereo unspecified) | – | inactive | inactive | inactive | inactive | – | – | inactive | inactive | inactive | inactive | – | – | –
12 | CC(C)=O | inactive | inactive | inactive | inactive | – | – | – | inactive | – | inactive | inactive | -0.452 | – | –
13 | Oc1ccccc1-c1nnco1 | – | inactive | inactive | inactive | – | inactive | inactive | inactive | inactive | inactive | – | – | – | –
14 | C[C@@H](Oc1ccc(CNC(=O)c2cccnc2Oc2ccc3c(c2)OCO3)c(F)c1)C(=O)O | inactive | inactive | – | inactive | – | inactive | – | inactive | – | inactive | – | – | – | –
15 | CCCCN | inactive | inactive | inactive | inactive | – | – | – | inactive | inactive | – | inactive | – | – | –
